Source: PubChem (National Center for Advancing Translational Sciences (NCATS))
This is a sample that favours compounds with a hit; in the whole collection about 2.1% have one here.
Giardia kill: Giardia lamblia killing; 0.15% of 340,000 active; activity change, % at 7.66 µM, hits read low; AID 540267; Giardia lamblia trophozoite viability; in the data active means activity change below about -80%; inconclusive means between about -30% and that limit;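 further: parasites exposed to compound for two days anaerobically before the ATP read; on the % scale 0 is the no-effect control and ±100 the full control effect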
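Giardia trophozoites, 100 cells per well, were exposed to compounds for 48 hrs at 37 deg C under anaerobic conditions; viability was then read as ATP content by bioluminescence after 15-30 min at room temperature.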
B2AR arrestin: agonists driving beta-arrestin recruitment to human beta2-adrenergic receptor; Potency, µM (highest dose often 46.1 µM), without a hit: at the highest dose activation, usual class: activators; beta-arrestin recruitment to beta2AR, cell-based reporter; P07550; 0.02% of 330,000 active;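 further: potency means the concentration at half of the fitted maximal effect; 0% = DMSO controls and full agonism = EC100 isoproterenol or metaproterenol; nearly all actives have a fitted effect of over 65% in size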
Target sequence (P07550 whole entry, looked up): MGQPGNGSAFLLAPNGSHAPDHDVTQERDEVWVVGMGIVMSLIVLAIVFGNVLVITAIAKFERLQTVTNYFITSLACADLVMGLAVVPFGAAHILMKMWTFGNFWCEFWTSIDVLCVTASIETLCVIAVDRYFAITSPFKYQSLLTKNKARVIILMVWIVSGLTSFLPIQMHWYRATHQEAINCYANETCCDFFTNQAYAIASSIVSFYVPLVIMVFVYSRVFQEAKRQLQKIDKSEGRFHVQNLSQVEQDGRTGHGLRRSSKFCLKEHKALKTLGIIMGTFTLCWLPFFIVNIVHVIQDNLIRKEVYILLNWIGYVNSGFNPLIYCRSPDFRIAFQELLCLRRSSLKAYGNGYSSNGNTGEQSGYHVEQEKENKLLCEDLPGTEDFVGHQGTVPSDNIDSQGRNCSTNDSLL
Mito fusion act: inhibitors of mitochondrial division or activators of mitochondrial fusion; S. cerevisiae fusion-defective mutant growth rescue, CellTiterGlo 48 h; Potency, µM (series often up to 46.1 µM), for the others: at the top dose growth rescue (activation), actives largely listed as activators; 0.23% of 320,000 active; further: potency means the concentration at half of the fitted maximal effect; % of control where 0% means no effect; nearly all actives have a fitted effect of over 45% in size
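Temperature-sensitive fusion-defective S. cerevisiae (e.g. fzo1-1, mgm1-5) were grown with compound in YPEG medium (3% ethanol, 3% glycerol) for 48 hours at 37C. Growth rescue was measured as viability by CellTiterGlo luminescence after 10 minutes at ambient.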
uPA generation: inhibitors of cell surface uPA generation. cell surface uPA generation assay, qHTS. Potency, µM (titrated, usually from 38.3 µM), for inactives: at the top dose activity change, negative = inhibition, most hits filed as inhibitors. 0.31% of 330,000 active. AID 540303; active means well fitted inhibition curve with a large enough effect; inconclusive means small, poorly fitted or top-dose-only effect; inactive means no such curve, though single readings can be large or run the other way; tested in mouse RAW 264.7 cells; further: potency means the concentration at half of the fitted maximal effect; on the % scale 0 is the no-effect control and ±100 the full control effect; nearly all actives have a fitted effect of over 55% in size
p53 reactivator: restores transcriptional activity of mutant p53. H1299 p53-A138V BP100-luciferase reporter, luminescence, 24 h. Potency, µM (series often up to 92.2 µM), without a hit: top-dose activity change, positive = activation, usual class: activators. 0.063% of 320,000 active. AID 504706; further: potency means the concentration at half of the fitted maximal effect; % of control where 0% means no effect; nearly all actives have a fitted effect of over 45% in size
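H1299 (p53-null), stable ts p53-A138V + BP100-Luc; 1000 cells/well, Opti-MEM/10% FBS; cpd 4 pt, 1:5; 24 h, 37 deg C, 5% CO2; detection reagent 10 min RT; luminescence.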
ClpP mod: qHTS Assay for Activators of ClpP; purified B. subtilis ClpP, FRET peptide cleavage, 20 min; AID 651965, 2013; ATP-dependent Clp protease proteolytic subunit (Bacillus subtilis (strain 168)), P80244; 1.9% of 340,000 active; Potency, µM (highest dose often 57.5 µM), for inactives: at the highest dose activity change, negative = active; active means well fitted falling curve with a large enough effect; inconclusive means small, poorly fitted or top-dose-only effect; inactive means no such curve, though single readings can be large or run the other way; further: potency means the concentration at half of the fitted maximal effect; the source files actives as falling curves though it sought activators and does not explain the sign; nearly all actives have a fitted effect of over 65% in size
Target sequence (P80244 whole entry, looked up): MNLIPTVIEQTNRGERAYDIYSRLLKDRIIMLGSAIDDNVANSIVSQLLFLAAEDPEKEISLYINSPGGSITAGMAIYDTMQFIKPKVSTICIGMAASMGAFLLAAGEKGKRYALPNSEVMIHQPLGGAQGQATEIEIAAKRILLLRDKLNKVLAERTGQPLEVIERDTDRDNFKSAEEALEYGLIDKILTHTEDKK
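FRET quenching reversal measured ClpP activation: 10 microg/mL B. subtilis ClpP at pH 8 with the FRET-FV decapeptide, read at 430 nm after 320 nm excitation. The 20-min minus 0-min signal was scaled between DMSO/no-enzyme wells and ADEP (5.8 microM final).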
The depositor's hits bear a star; ? = inconclusive; / = no result given. Unless noted, the call rests on the fitted dose curve; in most records, active means well fitted curve in the direction sought with a large enough effect; inconclusive means small, poorly fitted or top-dose-only effect, or another doubt; inactive means no such curve, though single readings can be large; an effect the other way counts as inactive or inconclusive.

SMILES	Giardia kill	B2AR arrestin	Mito fusion act	uPA generation	p53 reactivator	ClpP mod
Cc1cc(C)c(C(N)=O)c(NCCc2ccccc2)n1	-8.6	0.1%	-4.5%	/	4.0%	35.5µM*
Cc1cccn2c(=O)nc(SCC(=O)N3CCCC3)nc12	-13.0	-1.6%	-2.9%	-0.8%	0.7%	/
COc1ccc(-n2nc([N+](=O)[O-])c(=NCCCN3CCCC3=O)n2O)cc1	-85.4*	0.3%	9.0%	11.2µM*	21.2%	-0.5%
CCOC(=O)c1cc2c(ccn2C)n1CC(=O)N(Cc1ccccc1)c1ccc(F)cc1	-6.1	-0.2%	12.7%	3.0%	9.9%	-10.1%
COc1cc2c(cc1NC(=O)Nc1cccc(C)c1)oc1ccccc12	-13.7	0.0%	0.9%	6.4%	-4.5%	28.2µM*
Cc1ccc(NC(=O)Cn2cc(S(=O)(=O)N3CCC(C)CC3)c3ccccc3c2=O)c(Br)c1	/	/	/	/	/	-11.4%
Cn1c(=O)c2c(nc(Oc3ccccc3Cl)n2Cc2ccc(C#N)cc2)n(C)c1=O	/	/	/	/	/	-2.9%
c1ccc(CNc2ncnc3c2cnn3-c2ccccc2)cc1	10.9	-0.3%	2.0%	-12.5%	16.6%	?
O=C(/C=C/c1ccccc1)Nn1c(-c2cccs2)nc2ccccc2c1=O	7.9	-0.6%	?	4.5%	0.9%	-1.4%
COc1ccc(C(=O)Nc2ccccc2C(=O)NCc2cccnc2)cc1	-5.8	-0.5%	1.9%	7.08µM*	23.7%	-13.1%
Cc1ccc(CNC(=O)CSc2ccsc2[N+](=O)[O-])cc1	-88.0*	0.2%	-4.6%	-2.8%	?	/
COc1ccc(Cl)cc1NC(=O)C(C)n1nnc2sc3c(c2c1=O)CCCC3 (configuration not stated)	/	/	/	/	/	0.2%
FC(F)(F)Oc1ccccc1C(c1nnnn1-c1ccc2c(c1)OCCO2)N1CCN(C/C=C/c2ccccc2)CC1 (configuration not stated)	/	/	/	/	/	-2.6%
CCOc1ccc(CNC(=O)c2cnc3sc(N(CC)CC)nn3c2=O)cc1	/	/	/	/	/	1.0%
CCCCOc1ccc(C(=O)NCc2ccccn2)cc1	4.3	-0.5%	-8.4%	1.3%	?	0.3%
CS(=O)(=O)N1CCn2c1nc1ccccc12	40.1	-0.5%	0.6%	-2.7%	5.1%	/
Cc1ccc(N2C(=O)CC(Cc3ccc(Cl)cc3)C2=O)cc1 (configuration not stated)	15.5	-0.3%	6.5%	4.1%	/	7.08µM*
CSCCC(C(=O)Nc1c(C)cccc1C)n1c(-c2cc(C)cs2)nc2ccccc21 (configuration not stated)	/	/	/	/	/	4.3%
CCOc1ccccc1C(=O)Nc1cccc2ccc(C)nc12	/	/	/	/	/	31.6µM*
COCCn1c(=N)c(C(=O)NCCc2ccccc2)cc2c(=O)n3cccc(C)c3nc21	-1.2	/	/	-7.6%	/	1.41µM*
COc1ccc(CC(=O)Nc2ccc(-c3cn4ccccc4n3)cc2)cc1	-9.4	0.1%	3.7%	-5.5%	17.4%	28.2µM*
Cc1c(C(=O)OC(C)C)sc2nc[nH]c(=O)c12	-3.7	-0.1%	7.7%	1.8%	4.4%	?
O=C(/C(C=Nc1ccc(F)cc1)=C(/O)c1ccco1)C(F)(F)F	6.1	-0.3%	2.1%	-5.2%	?	25.1µM*
CCOc1ccc(C(=O)N(Cc2ccc(C(C)C)cc2)Cc2ccco2)cc1	/	/	/	/	/	0.4%
Cc1ccc(NC(=O)c2nc[nH]c2C(=O)NCCCCCNC(=O)OC(C)(C)C)cc1	-20.8	0.3%	-12.5%	-1.0%	-6.2%	-0.4%
SMILES	Giardia kill	B2AR arrestin	Mito fusion act	uPA generation	p53 reactivator	ClpP mod
Cc1cc(C)nc(N2CCC(C(=O)NCc3ccco3)CC2)n1	18.4	-0.4%	-7.1%	/	-9.7%	15.8µM*
COC(=O)C1=CN(C(C)C)C=C(C(=O)OC)C1c1cc(Br)c(OC)c(OC)c1	-6.6	0.2%	23.8%	/	-6.3%	6.31µM*
Oc1ccc(NCc2ccccc2OCc2ccccc2)cc1	4.8	7.31µM*	1.1%	-10.0%	-20.5%	-8.6%
C=CCOc1ccc(C2OC34CCCCC3C(C#N)(C#N)C2(C#N)C(=N)O4)cc1 (configuration not stated)	3.8	-0.1%	-1.1%	0.6%	1.5%	22.4µM*
O=c1c(S(=O)(=O)c2ccccc2)cn(Cc2cccc(F)c2)c2cc(N3CCOCC3)c(F)cc12	/	/	/	/	/	28.2µM*
CCN(CC)C(=O)CSc1nc(N)c(C#N)c(-c2cccs2)c1C#N	-11.4	0.1%	-2.7%	/	-7.0%	?
COC(=O)Cn1c2ccc(F)cc2c2nc(C)sc21	-9.0	0.1%	0.5%	-1.8%	4.8%	-1.7%
O=c1[nH]c(/C=C/c2ccc(Br)cc2)nc2ccccc12	?	0.0%	-3.0%	?	?	13.5%
CCC(C)Sc1cc(-c2nc3ccc(C)cn3c2NCc2ccccc2)ccc1OC (configuration not stated)	41.4	/	/	4.47µM*	/	?
COc1ccc(CNC(=O)CSc2nnc(C)c3c(C)n(-c4ccccc4)nc23)c(OC)c1	/	/	/	/	/	-1.6%
CCn1c2c(c3cc(Br)ccc31)CCC/C2=N\O	-9.9	/	-6.7%	/	/	-3.7%
COc1ccccc1/C=C/C(=O)/C=C/c1ccccc1O	-2.5	-0.1%	-12.6%	-13.7%	33.8%	2.0%
COc1ccc(Cn2cccc(NC(=O)Nc3cccc(C#N)c3)c2=O)cc1	-14.6	0.2%	-1.5%	0.3%	2.1%	?
CCN1CCc2c(sc(N)c2C(N)=O)C1	-19.2	0.1%	2.2%	-6.7%	-0.2%	14.1µM*
COc1cccc(N2CCN(S(=O)(=O)c3cc4c(cc3C)N(C)CCO4)CC2)c1	20.5	0.1%	2.9%	-16.0%	-1.1%	?
CCOc1ccc(CCNC(=O)c2cc(Nc3ccc(C)cc3C)nc3ccccc23)cc1OCC	/	/	/	/	/	12.5%
O=[N+]([O-])c1cccn2cc(-c3ccc(Br)cc3)nc12	-98.9*	-0.9%	-2.7%	-4.2%	?	?
CCN1C(=O)C(CC(=O)Nc2ccc(OC)cc2)N(CCc2ccc(F)cc2)C1=S (configuration not stated)	4.3	0.2%	-0.7%	18.0%	7.4%	11.2µM*
Cc1cc(CN(C)C)c(O)c(C2(C)CCCCC2)c1	-3.5	0.0%	0.4%	8.3%	-5.3%	22.4µM*
COc1ccccc1NC(=O)Cc1cccc2ccccc12	2.0	-1.0%	4.0%	-1.0%	0.6%	/
Cc1nc2ccccc2n1CCc1nc2c3ccccc3nc(=S)n2[nH]1	-1.7	0.2%	-0.5%	-3.0%	-3.7%	3.6%
Cc1ccc2nc(SCC(=O)OCc3ccccc3)nc(=O)n2c1	-0.6	-0.5%	6.8%	-3.5%	-0.5%	28.2µM*
COc1ccc2nc(C)cc(N/N=C/c3cccc(OC)c3O)c2c1	-83.0*	0.9%	0.4%	7.1%	/	/
